# Source: PubChem (National Center for Advancing Translational Sciences (NCATS))
# The list is not random: actives were taken first. Their share in the collection is about 19%.
# KB-3-1 tox: qHTS assay for MDR1-selective chemotherapeutics: Primary screen using the parental adenocarcinoma cell KB-3-1. hit rate 1.4% among 400,000. KB-3-1 viability, CellTiter-Glo ATP luminescence, 72 h. AID 1347075, 2019. Potency, µM (doses to about 46.1 µM), actives largely listed as cytotoxic; also: nearly all actives have a fitted effect of over 60% in size
#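 Parental KB-3-1 adenocarcinoma cells in phenol-red-free DMEM with 10% FBS were pin-treated with compounds at several concentrations, incubated 72 h at 37 °C, and viability read by CellTiter-Glo luminescence; concentration-effect curves were fitted after normalization.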
# DT40 TDP1 no CPT: qHTS for Inhibitors of human tyrosyl-DNA phosphodiesterase 1 (TDP1): qHTS in cells in absence of CPT. DT40 Tdp1-/- hTDP1 cells, no CPT, ATP luminescence, 48 h. Potency, µM (doses to about 46.2 µM), for inactives: top-dose activity change, negative = growth inhibition, most hits filed as inhibitors. hit rate 15% among 420,000. AID 686978, 2013; also: nearly all actives have a fitted effect of over 55% in size
#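 Chicken DT40 Tdp1-/- cells complemented with human TDP1, screened without camptothecin (DMSO vehicle only), 400 cells/well. Compounds pin-transferred, cells incubated at 37 °C for at least 48 hr. Growth read as ATP-dependent luminescence (CellTiter-Glo, 30 min at RT).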
# HT1080 IDH1KD tx: qHTS for induction of synthetic lethality in tumor cells producing 2HG: qHTS for the HT-1080-IDH1KD cell line; Potency, µM (titrated, usually from 46.1 µM), for the others: at the top dose activity, negative = toxicity, actives largely listed as cytotoxic; hit rate 2% among 360,000; HT-1080 IDH1 knockdown viability, ATP luminescence, 48 h;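 also: 0% = DMSO wells and -100% = cell-free medium wells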
#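 Using the IDH1-knockdown HT-1080 line run in the same batch and compound series as the NT line, viability after 48 h at 37 °C was determined by CellTiter-Glo luminescence and expressed as % activity.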
# TDP1 cell CPT: qHTS for Inhibitors of human tyrosyl-DNA phosphodiesterase 1 (TDP1): qHTS in cells in presence of CPT. chicken DT40 Tdp1-/-;hTDP1 cells + 20 nM CPT, ATP luminescence, 48 h. Potency, µM (highest dose often 46.2 µM), for the others: top-dose activity change, negative = growth inhibition, most hits filed as inhibitors. hit rate 12% among 420,000. AID 686979, 2013; also: nearly all actives have a fitted effect of over 55% in size
#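 Chicken DT40 Tdp1-/- cells stably complemented with human TDP1 were seeded at 400 cells/well in medium containing 20 nM camptothecin, exposed to pin-transferred compounds, and grown at 37 °C for at least 48 hr. Viability was read as ATP luminescence.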
# KB-V1 cytotox: qHTS assay for MDR1-selective chemotherapeutics: Primary screen using the drug-selected MDR subline cells KB-V1; KB-V1 MDR cells viability, CellTiter-Glo, 72 h; Potency, µM (series often up to 46.1 µM), hits mostly cytotoxic; hit rate 3.4% among 400,000; AID 1347076, 2019; also: nearly all actives have a fitted effect of over 60% in size
#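 qHTS viability screen in drug-selected KB-V1 MDR cells: 72 h compound treatment at 37 degrees C, ATP luminescence end point.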
# HT1080NT lethal: qHTS for induction of synthetic lethality in tumor cells producing 2HG: qHTS for the HT-1080-NT fibrosarcoma cell line; HT-1080-NT fibrosarcoma viability, CellTiter-Glo ATP luminescence, 48 h; hit rate 1.6% among 360,000; Potency, µM (top dose mostly 46.1 µM), for the others: at the highest dose activity, negative = less viability, actives largely listed as cytotoxic;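 also: NT is the 2HG producing partner of a matched IDH1 knockdown line; 0% = DMSO-treated cells and -100% = media-only wells without cells; nearly all actives have a fitted effect of over 55% in size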
#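 Compounds were tested in concentration-response format on HT-1080-NT cells for 48 hours at 37 degrees C. Cell viability came from CellTiter-Glo luminescence; curves were classified by r2, response magnitude and activity.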
# Numbers without * were called inactive; i = inactive; u = inconclusive; x = no result shown; [ ] = remark or other dose. Calls follow the shape of the dose curve; as a rule, active = well fitted curve in the direction sought with a large enough effect; inconclusive = small, poorly fitted or top-dose-only effect, or another doubt; inactive = no such curve, though single readings can be large; an effect the other way counts as inactive or inconclusive. Unless noted, % is scaled to controls: 0 for no effect and ±100 for the full control effect; potency is read from the fitted curve at half-maximal effect.
SMILES,KB-3-1 tox,DT40 TDP1 no CPT,HT1080 IDH1KD tx,TDP1 cell CPT,KB-V1 cytotox,HT1080NT lethal
COc1ccc(-c2onc(C)c2C)cc1S(=O)(=O)NCC1CCN(Cc2cc(C)ccc2C)CC1,i,16.4µM*,x,u,i,x
CCOc1ccc(CCNC(=O)c2cc3c(=O)n(C)c4ccccc4c3s2)cc1OCC,i,u,x,-29.3%,i,x
COc1ccc(NC(=O)C2CCN(C(=O)[C@@H]3Cc4ccccc4CN3)CC2)cc1,i,2.2%,8.9%,-1.7%,i,14.2%
COc1ccc(NC(=O)N2CCN(S(=O)(=O)c3ccc4c(ccn4C)c3)CC2)c(OC)c1,i,x,x,x,u,x
COc1ccccc1CNC(=O)c1ccccc1OC,i,-19.7%,4.4%,-21.3%,u,11.7%
CCOC(=O)[C@H]1[C@H]2COc3ccc(Br)cc3[C@@H]2N2C(=O)CN(Cc3ccc(OC)cc3)C(=O)[C@@]12C,i,u,-12.3%,u,i,-1.1%
O=C(NCCc1ccccc1)C1CCN(Cc2cccc3ccccc23)CC1,i,u,-29.6%,u,i,u
c1ccc2c(CCc3c[nH]c4ccccc34)ccnc2c1,u,15.8µM*,x,12.6µM*,i,x
C=C1C=C(C)n2ncc(C(=O)NCCCCCC)c2N1,u,u,x,-2.2%,i,x
O=C(Nc1ccc(C(=O)OCc2cc(=O)n3nc(C4CC4)sc3n2)cc1)c1ccccc1,i,-20.8%,x,-18.8%,i,x
O=C(NCCc1ccc2c(c1)OCCO2)c1cc(F)cc(F)c1,u,16.4µM*,-19.1%,20.6µM*,11.6µM*,-23.4%
CCOc1ccc(C(=O)c2oc3ccccc3c2NC(=O)c2cc(-c3ccc(C)cc3)on2)cc1,i,-0.7%,x,-13.8%,i,x
O=C(CSc1c(Cl)cccc1Cl)N1CCC(c2nc3ccccc3s2)CC1,u,20.6µM*,-26.7%,u,i,-18.7%
COc1c(Cl)cc(C(=O)NN)cc1Cl,i,u,2.59µM*,-0.5%,i,2.06µM*
Cc1ccc(NC(=O)c2c(C)nc3sc(C(=O)Nc4ccc(F)cc4)c(N)c3c2-c2ccc(C)o2)c(C)c1,i,18.4µM*,x,u,i,x
C=Cc1ccc(Cn2c(C(=O)O)c(CNC3CCCCC3)c3ccc(OC)cc32)cc1,i,20.6µM*,x,20.6µM*,i,x
Oc1ccccc1Nc1nc(-c2ccccc2)c2cc(Cl)ccc2n1,i,u,x,u,i,x
CCn1c(=O)cc(OCC(=O)N2CCCCCC2)c2ccccc21,i,18.3%,-9.7%,-4.9%,u,-1.5%
O=C(CN1C(=O)CCc2cc(S(=O)(=O)N3CCCCC3)ccc21)NCc1ccc(Cl)cc1,i,14.6µM*,x,20.6µM*,i,x
Cc1ccc(NC(=O)CCC(=O)N2CCSc3ccccc32)cc1Cl,x,u,x,16.4µM*,x,x
C=CCn1c(=O)c2ccccc2n2c(Sc3nnnn3-c3ccccc3)nnc12,i,u,-0.9%,u,i,-16.5%
c1ccc(CNc2c3ccccc3nc3ccccc23)cc1,i,18.4µM*,u,13µM*,u,u
Cc1ccc(-c2nc(CSCC(=O)N3CCN(c4ccccn4)CC3)c(C)o2)cc1,u,20.6µM*,-10.2%,18.4µM*,u,-20.8%
O=C1CCc2cc(S(=O)(=O)Nc3cccc(Br)c3)ccc2N1,i,x,x,x,i,x
Cc1nn2c(-c3ccco3)nnc2c2ccccc12,u,20.6µM*,-17.7%,u,u,-10.2%
SMILES,KB-3-1 tox,DT40 TDP1 no CPT,HT1080 IDH1KD tx,TDP1 cell CPT,KB-V1 cytotox,HT1080NT lethal
COc1ccccc1-c1nc(C#N)c(N2CCN(Cc3ccccc3)CC2)o1,i,23.1µM*,-2.4%,u,i,-17.6%
COc1cc(CNCCN(C)C)c(Br)cc1OC1CCCC1,u,u,-5.5%,18.4µM*,u,9.5%
CC(=O)NCC(=O)NCC1Cc2cc(C)cc(-c3ccccn3)c2O1 (centres undefined),x,2.1%,x,6.0%[9.04 µM],x,x
CCOc1cccc(C2c3c(oc4cc(C)c(C)cc4c3=O)C(=O)N2c2nc(C)c(C)s2)c1 (centres undefined),i,-28.1%,x,-6.3%,i,x
CCCCCCCn1c(=N)n(CC(O)c2ccco2)c2ccccc21 (centres undefined),i,4.61µM*,23.1µM*,3.66µM*,u,16.4µM*
COc1ccc(NC(=O)CCCCCn2nnc3ccccc3c2=O)cc1,i,-51.6%,-10.4%,-20.0%,i,-20.4%
CCOC(=O)c1c(NC(=O)c2ccccc2C)sc2c1CC(C)(C)OC2,i,u,-2.2%,u,i,-4.8%
CC(C)(C(=O)N1CCC1(C)C(=O)NS(=O)(=O)c1ccccc1Cl)c1ccccc1 (centres undefined),i,6.7%,4.4%,-18.5%,i,17.4%
COc1cc(/C=C2\C(=O)N(c3ccccc3)N=C2C)ccc1Oc1ccc([N+](=O)[O-])cc1[N+](=O)[O-],i,18.4µM*,u,16.4µM*,i,-26.8%
Cc1ccc(COc2ccc(/C=N/NC(=O)c3nnn(-c4nonc4N)c3COc3ccc(F)cc3)cc2)cc1,u,u,8.9%,u,u,8.4%
C=C[C@]1(C)Cc2occ(C)c2C[C@H]1C(=C)C(=O)O,x,-3.8%[9.04 µM],x,-3.8%[9.04 µM],x,x
Cc1cc(C)cc(Oc2nc3c(c(=O)n(C)c(=O)n3C)n2Cc2ccc(F)cc2)c1,i,u,x,u,i,x
COc1ccc(N(C(=O)c2cnccn2)C(C(=O)NC2CCCCC2)c2cc(OC)c(OC)c(OC)c2)cc1 (centres undefined),i,u,15.8%,7.2%,i,-4.7%
O=C(/C=C/[C@H]1O[C@@H](n2cnc3c(NC(=O)c4ccccc4)ncnc32)[C@H](O)[C@@H]1O)NCC1CCCO1 (some centres undefined),i,2.7%,17.5%,16.7%,i,19.9%
COC(=O)c1ccc2c(=O)n(CCCCCC(=O)NCCc3ccccc3)c(=O)[nH]c2c1,i,18.4µM*,x,u,i,x
CC(=O)Nc1cccc(NC(=O)C(=O)c2cn(CC(=O)N3CCCCC3)c3ccccc23)c1,i,u,-19.3%,23.1µM*,i,-15.9%
